# Reference: paper PMC7862700, “An all-to-all approach to the identification of sequence-specific readers for epigenetic DNA modifications on cytosine”
# Tests used:
# Test in all cases: DAPPL (digital affinity profiling via proximity ligation, sequencing); 10 mM Tris-HCl pH 7.5, 50 mM NaCl, 1 mM DTT, 4% glycerol, room temperature, 30 min; GST-TFs on glutathione beads, 16-mer random dsDNA library, 0.1% formaldehyde crosslink after washing; high values mean tight binding
# Settings in all cases: protein: recombinant; tags: N-terminal GST; dsDNA, one strand shown
# FLI1 = target: T1, FLI1 (Homo sapiens, UniProt Q01543 1-452)
# T1 sequence: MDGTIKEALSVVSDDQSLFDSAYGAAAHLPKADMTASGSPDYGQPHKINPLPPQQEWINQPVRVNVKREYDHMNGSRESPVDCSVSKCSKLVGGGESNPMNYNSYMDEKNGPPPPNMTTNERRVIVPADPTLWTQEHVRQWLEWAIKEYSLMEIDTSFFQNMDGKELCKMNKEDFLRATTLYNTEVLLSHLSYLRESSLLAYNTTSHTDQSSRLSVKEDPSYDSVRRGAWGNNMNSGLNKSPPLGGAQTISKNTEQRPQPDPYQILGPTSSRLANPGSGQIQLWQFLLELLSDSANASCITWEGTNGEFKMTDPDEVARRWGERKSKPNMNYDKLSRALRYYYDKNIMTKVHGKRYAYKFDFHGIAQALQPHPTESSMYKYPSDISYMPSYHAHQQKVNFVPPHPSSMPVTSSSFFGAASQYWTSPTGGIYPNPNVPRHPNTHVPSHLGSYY
# How it was run: (§1)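 GST fusions of human transcription factors were expressed in yeast and captured with glutathione beads. Once given DNA barcodes and pooled alongside a tag-only sample, they were incubated for 30 min at room temperature with 200 nmole of a random double-stranded 16-mer DNA library in Tris/NaCl/DTT/glycerol buffer, then washed, crosslinked (0.1% formaldehyde), proximity-ligated, PCR-amplified and sequenced on an Illumina NextSeq500. The binding signal of each hexamer is its read frequency for a factor divided by its frequency for the tag-only sample.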
# ELK1 = target: T2, ELK1 (Homo sapiens, UniProt P19419 1-428)
# T2 sequence: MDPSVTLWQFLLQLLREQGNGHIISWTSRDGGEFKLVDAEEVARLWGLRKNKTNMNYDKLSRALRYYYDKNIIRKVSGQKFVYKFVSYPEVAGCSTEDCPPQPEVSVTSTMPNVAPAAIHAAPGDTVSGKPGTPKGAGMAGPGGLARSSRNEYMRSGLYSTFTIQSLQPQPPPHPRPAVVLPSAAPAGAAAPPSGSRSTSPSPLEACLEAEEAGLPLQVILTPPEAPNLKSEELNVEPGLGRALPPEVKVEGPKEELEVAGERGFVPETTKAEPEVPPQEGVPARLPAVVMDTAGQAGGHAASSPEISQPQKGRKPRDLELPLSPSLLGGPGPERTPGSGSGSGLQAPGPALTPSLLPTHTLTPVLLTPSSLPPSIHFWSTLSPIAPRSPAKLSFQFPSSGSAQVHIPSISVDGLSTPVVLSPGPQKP
# How it was run: as §1
# GABPA = target: T3, GABPA (Homo sapiens, UniProt Q06546 1-454)
# T3 sequence: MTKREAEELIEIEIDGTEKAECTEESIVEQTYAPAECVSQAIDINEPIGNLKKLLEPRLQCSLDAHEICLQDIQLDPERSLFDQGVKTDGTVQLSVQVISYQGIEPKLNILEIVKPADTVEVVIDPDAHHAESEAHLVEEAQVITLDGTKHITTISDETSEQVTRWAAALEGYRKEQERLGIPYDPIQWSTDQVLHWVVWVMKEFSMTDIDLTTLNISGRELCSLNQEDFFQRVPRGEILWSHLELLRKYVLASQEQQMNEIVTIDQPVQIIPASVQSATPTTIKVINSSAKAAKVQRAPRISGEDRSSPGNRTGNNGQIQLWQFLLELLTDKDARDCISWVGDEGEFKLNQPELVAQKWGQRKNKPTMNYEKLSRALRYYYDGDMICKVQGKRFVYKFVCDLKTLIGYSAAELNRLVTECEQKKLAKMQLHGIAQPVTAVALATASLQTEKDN
# How it was run: as §1
# ERG = target: T4, ERG (Homo sapiens, UniProt P11308 1-479)
# T4 sequence: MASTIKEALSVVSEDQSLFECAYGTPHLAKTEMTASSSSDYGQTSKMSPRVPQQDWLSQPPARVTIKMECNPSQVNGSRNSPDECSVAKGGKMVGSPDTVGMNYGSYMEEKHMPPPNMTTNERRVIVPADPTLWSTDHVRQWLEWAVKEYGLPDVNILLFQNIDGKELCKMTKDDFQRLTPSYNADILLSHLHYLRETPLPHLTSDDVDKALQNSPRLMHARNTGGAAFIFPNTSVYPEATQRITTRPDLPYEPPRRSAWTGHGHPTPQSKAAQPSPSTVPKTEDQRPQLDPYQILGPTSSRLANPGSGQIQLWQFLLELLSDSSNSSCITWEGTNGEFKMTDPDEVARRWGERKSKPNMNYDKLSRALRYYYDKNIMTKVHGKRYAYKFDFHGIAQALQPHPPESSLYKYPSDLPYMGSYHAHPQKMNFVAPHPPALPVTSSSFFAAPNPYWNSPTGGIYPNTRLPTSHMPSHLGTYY
# How it was run: as §1
# ELF1 = ELF1 (Homo sapiens, UniProt P32519 1-619)
# How it was run: as §1
# EHF = target: T5, EHF (Homo sapiens, UniProt Q9NZC4 1-300)
# T5 sequence: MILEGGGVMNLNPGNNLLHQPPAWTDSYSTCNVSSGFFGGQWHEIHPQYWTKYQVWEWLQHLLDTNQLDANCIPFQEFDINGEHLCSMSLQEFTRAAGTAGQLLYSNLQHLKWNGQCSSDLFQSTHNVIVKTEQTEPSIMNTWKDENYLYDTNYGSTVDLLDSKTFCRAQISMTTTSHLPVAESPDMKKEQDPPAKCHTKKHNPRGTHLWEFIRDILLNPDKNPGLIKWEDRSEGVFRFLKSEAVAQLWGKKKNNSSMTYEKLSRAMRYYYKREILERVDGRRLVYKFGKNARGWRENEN
# How it was run: as §1
# SPI1 = SPI1 (Homo sapiens, UniProt P17947 1-270)
# How it was run: as §1
# SPIB = SPIB (Homo sapiens, UniProt Q01892 1-262)
# How it was run: as §1
# ELK3 = target: T6, ELK3 (Homo sapiens, UniProt P41970 1-407)
# T6 sequence: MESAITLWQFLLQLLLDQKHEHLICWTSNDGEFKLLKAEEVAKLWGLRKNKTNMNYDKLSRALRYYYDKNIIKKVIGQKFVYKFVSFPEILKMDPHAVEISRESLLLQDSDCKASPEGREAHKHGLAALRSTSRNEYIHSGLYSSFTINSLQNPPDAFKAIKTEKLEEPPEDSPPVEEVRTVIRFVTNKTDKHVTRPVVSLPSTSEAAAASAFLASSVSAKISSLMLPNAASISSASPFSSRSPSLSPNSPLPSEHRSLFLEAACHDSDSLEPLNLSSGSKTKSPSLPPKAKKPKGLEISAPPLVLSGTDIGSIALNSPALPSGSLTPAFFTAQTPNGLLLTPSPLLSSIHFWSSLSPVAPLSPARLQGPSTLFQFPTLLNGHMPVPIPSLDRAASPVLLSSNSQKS
# How it was run: as §1
# Chain of ELF1 (P32519 whole entry): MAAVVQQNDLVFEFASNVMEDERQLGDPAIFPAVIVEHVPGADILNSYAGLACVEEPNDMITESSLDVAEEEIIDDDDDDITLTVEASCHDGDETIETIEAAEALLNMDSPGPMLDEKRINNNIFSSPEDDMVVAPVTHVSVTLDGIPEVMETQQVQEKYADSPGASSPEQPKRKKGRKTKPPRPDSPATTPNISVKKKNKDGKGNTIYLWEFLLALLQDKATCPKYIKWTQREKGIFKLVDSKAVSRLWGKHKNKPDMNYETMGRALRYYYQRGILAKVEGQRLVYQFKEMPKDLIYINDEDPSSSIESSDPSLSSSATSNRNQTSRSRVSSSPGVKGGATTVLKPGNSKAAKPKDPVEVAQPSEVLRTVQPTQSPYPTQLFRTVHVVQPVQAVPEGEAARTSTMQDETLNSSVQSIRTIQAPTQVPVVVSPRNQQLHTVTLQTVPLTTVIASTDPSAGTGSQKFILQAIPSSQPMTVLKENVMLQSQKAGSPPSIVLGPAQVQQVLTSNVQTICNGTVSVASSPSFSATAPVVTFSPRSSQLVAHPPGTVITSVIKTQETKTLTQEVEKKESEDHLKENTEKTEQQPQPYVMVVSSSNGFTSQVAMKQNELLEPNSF
# Chain of SPIB (Q01892 whole entry): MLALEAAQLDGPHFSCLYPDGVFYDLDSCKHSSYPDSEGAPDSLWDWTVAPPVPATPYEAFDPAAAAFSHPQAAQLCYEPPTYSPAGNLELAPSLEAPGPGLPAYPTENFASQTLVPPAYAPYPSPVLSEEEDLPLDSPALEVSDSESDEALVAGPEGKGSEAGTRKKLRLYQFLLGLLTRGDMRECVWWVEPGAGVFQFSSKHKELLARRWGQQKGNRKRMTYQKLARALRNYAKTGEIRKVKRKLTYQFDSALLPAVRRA
Sequence,binding signal (FLI1),binding signal (ELK1),binding signal (GABPA),binding signal (ERG),binding signal (ELF1),binding signal (EHF),binding signal (SPI1),binding signal (SPIB),binding signal (ELK3)
CAAGTA,"1.09 fold enrichment (6-mer frequency, TF over GST control)","1.06 fold enrichment (6-mer frequency, TF over GST control)","1.19 fold enrichment (6-mer frequency, TF over GST control)","1.03 fold enrichment (6-mer frequency, TF over GST control)","1.03 fold enrichment (6-mer frequency, TF over GST control)","1.1 fold enrichment (6-mer frequency, TF over GST control)","1.07 fold enrichment (6-mer frequency, TF over GST control)","1.01 fold enrichment (6-mer frequency, TF over GST control)","1.17 fold enrichment (6-mer frequency, TF over GST control)"
CTCAGT,"1.16 fold enrichment (6-mer frequency, TF over GST control)","1.21 fold enrichment (6-mer frequency, TF over GST control)","1.2 fold enrichment (6-mer frequency, TF over GST control)","1.13 fold enrichment (6-mer frequency, TF over GST control)","1.22 fold enrichment (6-mer frequency, TF over GST control)","1.06 fold enrichment (6-mer frequency, TF over GST control)","1.18 fold enrichment (6-mer frequency, TF over GST control)","1.14 fold enrichment (6-mer frequency, TF over GST control)","1.24 fold enrichment (6-mer frequency, TF over GST control)"
TATCTA,"1.18 fold enrichment (6-mer frequency, TF over GST control)","1.23 fold enrichment (6-mer frequency, TF over GST control)","1.35 fold enrichment (6-mer frequency, TF over GST control)","1.18 fold enrichment (6-mer frequency, TF over GST control)","1.18 fold enrichment (6-mer frequency, TF over GST control)","1.2 fold enrichment (6-mer frequency, TF over GST control)","1.27 fold enrichment (6-mer frequency, TF over GST control)","1.28 fold enrichment (6-mer frequency, TF over GST control)","1.28 fold enrichment (6-mer frequency, TF over GST control)"
GTATAC,"1.28 fold enrichment (6-mer frequency, TF over GST control)","1.3 fold enrichment (6-mer frequency, TF over GST control)","1.32 fold enrichment (6-mer frequency, TF over GST control)","1.24 fold enrichment (6-mer frequency, TF over GST control)","1.18 fold enrichment (6-mer frequency, TF over GST control)","1.22 fold enrichment (6-mer frequency, TF over GST control)","1.18 fold enrichment (6-mer frequency, TF over GST control)","1.27 fold enrichment (6-mer frequency, TF over GST control)","1.28 fold enrichment (6-mer frequency, TF over GST control)"
CGCCTC,"1.47 fold enrichment (6-mer frequency, TF over GST control)","1.49 fold enrichment (6-mer frequency, TF over GST control)","1.41 fold enrichment (6-mer frequency, TF over GST control)","1.39 fold enrichment (6-mer frequency, TF over GST control)","1.49 fold enrichment (6-mer frequency, TF over GST control)","1.4 fold enrichment (6-mer frequency, TF over GST control)","1.27 fold enrichment (6-mer frequency, TF over GST control)","1.51 fold enrichment (6-mer frequency, TF over GST control)","1.46 fold enrichment (6-mer frequency, TF over GST control)"
CATTTC,"1.8 fold enrichment (6-mer frequency, TF over GST control)","1.86 fold enrichment (6-mer frequency, TF over GST control)","1.64 fold enrichment (6-mer frequency, TF over GST control)","2.07 fold enrichment (6-mer frequency, TF over GST control)","1.63 fold enrichment (6-mer frequency, TF over GST control)","1.77 fold enrichment (6-mer frequency, TF over GST control)","1.97 fold enrichment (6-mer frequency, TF over GST control)","1.85 fold enrichment (6-mer frequency, TF over GST control)","1.67 fold enrichment (6-mer frequency, TF over GST control)"
AATGGG,"1.26 fold enrichment (6-mer frequency, TF over GST control)","1.24 fold enrichment (6-mer frequency, TF over GST control)","1.18 fold enrichment (6-mer frequency, TF over GST control)","1.16 fold enrichment (6-mer frequency, TF over GST control)","1.2 fold enrichment (6-mer frequency, TF over GST control)","1.29 fold enrichment (6-mer frequency, TF over GST control)","1.34 fold enrichment (6-mer frequency, TF over GST control)","1.22 fold enrichment (6-mer frequency, TF over GST control)","1.08 fold enrichment (6-mer frequency, TF over GST control)"
CCCACA,"1.13 fold enrichment (6-mer frequency, TF over GST control)","1.12 fold enrichment (6-mer frequency, TF over GST control)","1.26 fold enrichment (6-mer frequency, TF over GST control)","1.07 fold enrichment (6-mer frequency, TF over GST control)","1.17 fold enrichment (6-mer frequency, TF over GST control)","1.12 fold enrichment (6-mer frequency, TF over GST control)","1.08 fold enrichment (6-mer frequency, TF over GST control)","1.1 fold enrichment (6-mer frequency, TF over GST control)","1.08 fold enrichment (6-mer frequency, TF over GST control)"
